Measurements published in PubChem BioAssay AID1220 (Sanford-Burnham Center for Chemical Genomics, 2008).
In all, about 190,000 compounds went through this assay and about 1,300 (0.68%) were called active. Cut-off read from the data, not from the text of the source: active = inhibition above about 50%; inactive = the rest. For the sample, actives were picked, then their nearest neighbours and some compounds at random.

Each molecule was assayed against Mannose-6-phosphate isomerase (Homo sapiens) (UniProt P34949) (assay: MPI inhibition at elevated mannose 6-phosphate – biochemical, fluorescence intensity, high mannose 6-phosphate, primary screen (AID 1220)). Conditions: recombinant PMI enzyme, coupled fluorescence intensity; at 20 µM; hits give high values.
Sequence of Mannose-6-phosphate isomerase (Homo sapiens) (P34949 whole entry, looked up): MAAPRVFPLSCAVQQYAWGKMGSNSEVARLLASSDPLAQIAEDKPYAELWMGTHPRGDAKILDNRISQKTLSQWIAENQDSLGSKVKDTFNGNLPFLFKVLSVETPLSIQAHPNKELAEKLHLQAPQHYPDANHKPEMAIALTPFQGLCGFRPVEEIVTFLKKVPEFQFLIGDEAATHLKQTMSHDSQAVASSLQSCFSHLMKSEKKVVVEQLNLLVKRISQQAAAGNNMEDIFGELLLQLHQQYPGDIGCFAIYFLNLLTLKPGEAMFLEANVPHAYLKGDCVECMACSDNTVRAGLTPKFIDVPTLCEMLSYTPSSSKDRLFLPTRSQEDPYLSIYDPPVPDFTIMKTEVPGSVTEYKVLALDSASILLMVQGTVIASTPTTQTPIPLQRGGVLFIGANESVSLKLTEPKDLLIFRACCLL

inhibition, active:
CCOc1ccc(NC(=O)c2ccc(NC(=S)NC3CCCCC3)cc2)cc1 52.6%
CCCc1ccc(O)c(N=Cc2cc(Br)cc(OCC)c2O)c1 53.1%
Cc1ccc(-c2ccc(=O)n(CC(=O)NCCN3CCCCC3C)n2)cc1 (centres undefined) 60.7%
c1cncc(-c2nnc(-c3cccnc3)nn2)c1 62.4%
COc1ccccc1/C=C/C1=NC(=C\N(C)C)/C(=O)O1 56.8%
CCOC(=O)c1sc(NC(=O)c2ccccc2F)c(C(N)=O)c1C 56.6%
COc1ccc(C(CC(=O)Nc2cc([N+](=O)[O-])ccc2OC)c2ccccc2)cc1 (centres undefined) 54.1%
CCOc1cc(NC(=S)Nc2ccccc2)c(OCC)cc1NC(=O)c1ccc(OC)cc1 56.8%
CC(C)(C)C1=CC(=O)C(N2CCOCC2)=CC1=O 65.3%
O=c1oc2c(O)c(O)cc3c(=O)oc4c(O)c(O)cc1c4c23 61.2%
Cc1nc(SCC(=O)c2ccccc2)n[nH]1 51.2%

inhibition, inactive:
Cc1ncc(CC(=O)n2cc(C(=O)c3cc(F)ccc3O)cn2)s1 8.5%
Cc1ccc2[nH]c(=O)c(-c3nc4ccccn4c3NCc3ccco3)cc2c1 -4.9%
O=c1[nH][nH]c(C(F)(F)F)c1C=Nc1ccccc1Cl -6.7%
C=CCC1(O)C(=O)N2C(=C1C(=O)N1CCOCC1)c1ccccc1CC2(C)C (centres undefined) -1.7%
CCc1ccc(NC(=S)N2CCCCCCC2)cc1 -7.1%
CC(NC(=O)Cc1ccccc1[N+](=O)[O-])c1ccccc1 (centres undefined) 7.4%
COc1cc(CNCCCCO)ccc1OCc1ccccc1F 2.9%
Cn1nnnc1SCCNCc1ccc(Cl)cc1 3.8%
CCCCCCCCCS(=O)(=O)Nc1cc(C)ccn1 7.7%
COc1ccc(-c2oc3ncnc(N)c3c2-c2ccccc2)cc1 5.7%
Nc1c(O)ccc2c1C(=O)c1ccccc1C2=O 5.1%
CC1(C)C(=O)N(OCc2ccccc2)C(C)(C)C(=O)N1OCc1ccccc1 -1.9%
O=C(O)C1=C[C@H](c2ccccc2)C[C@H](OCc2ccc(CO)cc2)O1 2.2%
CCN1C(=O)C(CC(=O)Nc2ccccc2)S/C1=N\c1ccccn1 (centres undefined) -2.2%
O=C(Cc1ccc(F)cc1)N/N=C/c1ccccn1 16.5%
CCn1c(Cc2ccccc2)nnc1SCC(=O)c1cccc([N+](=O)[O-])c1 5.6%
Cc1ccc(C(=O)NNC(=O)C2CCN(c3nc(C)cc(C)n3)CC2)cc1 -8.6%
Cc1cccc(-c2n[nH]c(=S)n2C)c1 -8.8%
Cc1ccccc1NCc1ccccc1O 1.6%
Cc1cccc(C=Nc2ccc3c4c(cccc24)CC3)c1O 45.4%
N#C/C(=C\c1ccc(N2CCOCC2)cc1)c1ccccc1 2.5%
CCCCOC(=O)C1[C@H]2C(=O)N(CCc3ccccc3)C[C@]23C=C[C@H]1O3 (some centres undefined) -0.4%
O=C(CCC1COc2ccccc2O1)NCc1ccccc1 (centres undefined) 0.9%
CCCCc1cc(=O)oc2cc(C)cc(O)c12 7.5%
Cc1nc2n(n1)C(O)c1cc([N+](=O)[O-])ccc1S2 (centres undefined) 7.3%
Cc1ccc2cccc(OCC(=O)N3CC(C)CC(C)C3)c2n1 (centres undefined) 26.7%
CCOC(=O)N1CCN(c2cc(NCCC(=O)O)c3c4c(onc24)-c2ccccc2C3=O)CC1 -2.8%
Cc1ccc(Nc2nc(Nc3ccc(C)cc3)nc(SC3=NCCS3)n2)cc1 8.1%
COc1ccc(-c2cnc(N)nc2-c2ccc(OC)cc2O)cc1 11.9%
O=C(NC1Cc2ccccc2C1)c1cc(COc2ccc(F)cc2Cl)on1 -6.1%
CC(=O)Nc1nonc1NC(C)=O 10.7%
O=C(CSc1nnnn1CCCO)Nc1ccc2c(c1)OCO2 -12.3%
Cn1cc(C=O)c2ccccc21 8.2%
COc1ccc(OCC(=O)Nc2cccc3ncccc23)cc1 3.4%
CC(=O)n1cc([C@H]2C=C(C(=O)NCc3ccccc3)O[C@@H](OCCCCO)C2)c2ccccc21 46.3%
CCC(=O)N1CCc2cc(S(=O)(=O)NC(Cc3ccccc3)C(=O)NC3CCCCC3)ccc21 (centres undefined) -11.2%
COc1cc(NC(=S)NCCC(c2ccccc2)c2ccccc2)c(OC)cc1Cl 17.2%
CSc1ccc(C#N)cc1NC(=O)c1ccccc1C -2.5%
CC1CCCCN1C(=O)C12CCC(C)(C(=O)C1)C2(C)C (centres undefined) 48.1%
COc1ccccc1NC(C)=O 9.5%
COc1cc(N2CCCC2)ccc1C=O 23%
CCOc1cc(N2CCOCC2)c(OCC)cc1NC(=O)C(C)(C)C 27.9%
Cc1ccc(N2C(=O)C(O)(C(F)(F)F)C3=C2CC(C)(C)CC3=O)cc1C (centres undefined) -10%
COc1ccc(C)cc1-n1c(SCC(=O)Nc2cc(C)on2)nc2ccccc2c1=O 10.8%
Cc1cc(C(=O)N/N=C/c2ccc3c(c2)OCO3)c(C)n1-c1ccc(F)cc1 -30.4%
CCOC(=O)c1cc(C(=O)c2ccccc2O)cn2c(=O)c3c(C)c(C)sc3nc12 16.1%
OCC(CO)(CO)N=Cc1cc(Br)ccc1O 27%
Cc1ccc(-n2nc(C)c(/C=N/NC(=O)c3cccnc3)c2Cl)cc1 15.6%
CC1(O)C(=O)c2ccccc2N(c2ccccc2)C1=O (centres undefined) -4.8%
Cc1oc(/N=C/c2ccc(O)cc2O)c(C#N)c1C 8.5%
Cn1c(C(=O)O)cnc1Sc1ncc(C(F)(F)F)cc1Cl -17.5%
CC(=O)c1cccc(N2C(=NC(=O)C(C)C)SC3CS(=O)(=O)CC32)c1 (centres undefined) 10.5%
CCn1c2ccccc2c2cc(NC(=S)N3CCOCC3)ccc21 3%
